This note sets out measurements from PubChem BioAssay (NCATS).

Structures are written as SMILES. Several values for one entry are separate records, joined by “and”; a condition that tells them apart may be missing. Identical values can stand only once. Unmarked numbers belong to inactive results. Inconclusive results are not listed. Activity calls are given as the source filed them. Unless noted, calls come from the whole dose curve; as a rule, active = well fitted inhibition curve with a large enough effect; inconclusive = small, poorly fitted or top-dose-only effect; inactive = flat fitted curve, though single readings scatter.

Assay [1] can be described thus: Drug repurposing screens with cells derived from glioblastoma tumor samples (AID 1345199). For activity, negative = cell killing: % is set by controls: 0 for no effect and ±100 for the full control effect. Note: nearly all actives have a fitted effect of over 40% in size. Note: potency is the fitted concentration of half-maximal effect. The conditions noted are these: GBM patient neurospheres viability, ATP luminescence, 48 h. The method in brief: (§1)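 Primary testing used CD133+ neurospheres from four GBM patients, seven concentrations, 48 h exposure and ATP-based viability; confirmation added three slower-growing patient lines.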

For another assay, the system named is astro (control astrocytes). The description is as above. The conditions noted are these: viability, ATP luminescence, 48 h; series mostly up to 45.9 µM. The method, boiled down:
as §1

Assay [2] addresses Nuclear receptor subfamily 1 group I member 2 (Rattus norvegicus) (UniProt Q9R1A7). Description: qHTS assay for small molecule activators of the rat pregnane X receptor (rPXR) signaling pathway (AID 651751; call rule not given here; note: 0% is about no effect). The following applies: rPXR reporter cells, luciferase (One-Glo), 24 h.
Assay [3] can be described thus: qHTS assay for small molecule activators of the human pregnane X receptor (PXR) signaling pathway (AID 720659; call rule not given here; note: 0% is about no effect). The conditions noted are these: DPX-2 HepG2 CYP3A4-luciferase, 24 h; series mostly up to 92.3 µM. (In qHTS, concentration-response curves come from the screen itself.)
Setting [4] is: at 45.9 µM (top of the series), tumour line B.
The mark [5] stands for this setting: at 45.9 µM (top of the series), tumour line D.
Setting [6] is: at 46 µM (top of the series), tumour line A.
The mark [7] stands for this setting: at 46.1 µM (top of the series), tumour line C.
Where [8] appears, read: at 20 µM (top of the series), tumour line C.
The mark [9] stands for this setting: at 21.2 µM (top of the series), tumour line B.
The mark [10] stands for this setting: at 21.2 µM (top of the series), tumour line D.
[11] abbreviates: at 21.3 µM (top of the series), tumour line A.

Nuclear receptor subfamily 1 group I member 2 (Rattus norvegicus), sequence (Q9R1A7 whole entry, looked up): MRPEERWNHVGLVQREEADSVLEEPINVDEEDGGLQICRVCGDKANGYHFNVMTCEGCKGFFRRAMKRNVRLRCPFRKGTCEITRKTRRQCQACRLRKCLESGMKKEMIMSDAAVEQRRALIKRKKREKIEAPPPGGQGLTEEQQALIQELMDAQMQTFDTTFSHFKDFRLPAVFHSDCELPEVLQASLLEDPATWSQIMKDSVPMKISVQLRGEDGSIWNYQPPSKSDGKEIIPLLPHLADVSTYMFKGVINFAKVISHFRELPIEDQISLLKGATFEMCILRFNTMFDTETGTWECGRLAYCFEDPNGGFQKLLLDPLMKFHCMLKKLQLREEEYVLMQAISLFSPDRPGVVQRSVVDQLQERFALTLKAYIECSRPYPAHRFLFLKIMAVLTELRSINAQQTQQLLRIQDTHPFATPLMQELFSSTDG

Take `O=Cc1ccco1`: the activity, negative = cell killing in assay [1] (setting [4]) was -3.46%; in assay [1] (setting [5]), 2.23%; in assay [1] (setting [6]), -6.89%; in assay [1] (setting [7]), -7%. In addition, the Potency entry in the assay with astro is “inactive”. Also, the max response in assay [2] is 4.33%. The compound was called inactive in assay [3].

Consider `NCC[C@H](O)C(=O)N[C@@H]1C[C@H](N)[C@@H](O[C@H]2O[C@H](CN)[C@@H](O)[C@H](O)[C@H]2N)[C@H](O[C@@H]2O[C@H](CO)[C@@H](O)[C@H]2O)[C@H]1O`, for which the activity, negative = cell killing in assay [1] (setting [8]) is -6.64%; in assay [1] (setting [9]), -8.33%; in assay [1] (setting [10]), -11.1%; in assay [1] (setting [11]), -21.7%. Moreover, the Potency entry in the assay on astro is “inactive”.

For `CCON=O`, the figures for the activity, negative = cell killing in assay [1] (setting [4]), in assay [1] (setting [5]) and in assay [1] (setting [7]) were -13.3%, 8.29% and -23.8%, respectively. For the same compound, the Potency in assay [1] (tumour line A) is 0.224 µM (active). Also, the Potency entry in the assay with astro is “inactive”.

Regarding `CC(N)Cc1ccc(O)cc1` (stereo unspecified), the activity, negative = cell killing in assay [1] (setting [4]) is -3.82%; in assay [1] (setting [5]), -1.1%; in assay [1] (setting [6]), -18.1%; in assay [1] (setting [7]), 5.3%. Also, the Potency result in the assay on astro was “inactive”.

Regarding `C[C@]12C=CC(=O)C=C1CC[C@@H]1[C@@H]2CC[C@]2(C)OC(=O)CC[C@@H]12`, the activity, negative = cell killing in assay [1] (setting [4]) is -3.73%; in assay [1] (setting [5]) it was -7.84%; in assay [1] (setting [6]), -28.6%; in assay [1] (setting [7]) it was 1.2%. In addition, in the assay with astro, the Potency entry is “inactive”.

In the case of `CCNC(C)Cc1cccc(C(F)(F)F)c1` (stereo unspecified), the activity, negative = cell killing in assay [1] (setting [4]) was -2.98%; in assay [1] (setting [5]) it was -5.81%; in assay [1] (setting [6]), -19.5%; in assay [1] (setting [7]) it was -4.96%. Further, the Potency entry with astro was “inactive”.

Consider `CCCC(=O)OC(C(Cl)(Cl)Cl)P(=O)(OC)OC` (stereo unspecified), for which the activity, negative = cell killing in assay [1] (setting [4]) is -9.86%; in assay [1] (setting [5]), -6.58%; in assay [1] (setting [6]) it was -3.23%; in assay [1] (setting [7]) it was 7.15%. The Potency result in the assay on astro was “inactive”.

In the case of `CC(=O)OCC(=O)[C@H]1CC[C@H]2[C@@H]3CC[C@H]4C[C@H](O)CC[C@]4(C)[C@H]3C(=O)C[C@]12C`, the activity, negative = cell killing in assay [1] (setting [8]) was -20.2%; in assay [1] (setting [9]), -4.33%; in assay [1] (setting [10]) it was 0.678%; in assay [1] (setting [11]), -6.64%. Moreover, the Potency entry in the assay on astro is “inactive”.

With `O=C/C=C/c1ccccc1`, the activity, negative = cell killing was 0.0687% in assay [1] (setting [4]), -9.63% in assay [1] (setting [5]), -23.4% in assay [1] (setting [6]) and 1.48% in assay [1] (setting [7]). In the assay on astro, the Potency result was “inactive”. The max response in assay [2] was -2.3% and 9.18%. For the same compound, the outcome in assay [3] was inactive.

`CCCCC[C@@H](O)C1C(=O)OC(C)[C@H](O)/C=C/C=C/C=C/C=C/C=C(\C)C(O)C(O)C(O)C[C@H](O)C[C@H](O)C[C@H](O)C[C@H](O)C[C@@H]1O` (stereo partly specified): the activity, negative = cell killing in assay [1] (setting [4]) is -7.45% and 7.1%; in assay [1] (setting [5]), 14.9% and -7.76%; in assay [1] (setting [6]) it was -18.3% and -29%; in assay [1] (setting [7]), -15.7% and -7.35%. Further, the Potency result in the assay with astro was “inactive”.

On to `C[C@]12CCC(=O)C[C@@H]1CC[C@@H]1[C@@H]2CC[C@]2(C)[C@@H](O)CC[C@@H]12`, for which the activity, negative = cell killing in assay [1] (setting [4]) is -19.9%; in assay [1] (setting [5]) it was -25.4%; in assay [1] (setting [7]), -25.5%. The Potency in assay [1] (tumour line A) was 12.6 µM (active). The max response in assay [2] was 6.67% and 13%.

As for `ClC=C(Cl)Cl`, the activity, negative = cell killing in assay [1] (setting [4]) is -0.797%; in assay [1] (setting [5]) it was -16.6%; in assay [1] (setting [6]), -33.6%; in assay [1] (setting [7]), -1.4%. Moreover, in the assay with astro, the Potency result was “inactive”. Besides, the max response in assay [2] was 1.22% and -1.96%. Further, in assay [3], the compound was called inactive.

Take `CCCCNCC(O)c1ccc(O)cc1` (stereo unspecified): the activity, negative = cell killing in assay [1] (setting [4]) was -14.1%; in assay [1] (setting [5]) it was -0.799%; in assay [1] (setting [7]) it was 1.33%. For the same compound, the Potency entry in the assay on astro is “inactive”.

Regarding `C=CCN1CC[C@]23c4c5ccc(O)c4O[C@H]2[C@@H](O)C=C[C@H]3[C@H]1C5`, the activity, negative = cell killing in assay [1] (setting [4]) is -22.5%; in assay [1] (setting [5]), 3.8%; in assay [1] (setting [7]), -4.91%. Moreover, the Potency result with astro was “inactive”.

As to `C[N+]1(C)CCCCC1COC(=O)C(O)(c1ccccc1)c1ccccc1` (stereo unspecified), the activity, negative = cell killing in assay [1] (setting [4]) is -0.912%; in assay [1] (setting [5]), -3.36%; in assay [1] (setting [7]), -16.5%. Moreover, the Potency result with astro is “inactive”.

In the case of `C[C@]12CCC(=O)C=C1C=C[C@@H]1[C@@H]2CC[C@@]2(C)[C@H]1CC[C@@]2(O)CCC(=O)O`, the activity, negative = cell killing was 15.7% in assay [1] (setting [8]), -2.69% in assay [1] (setting [9]) and -8.65% in assay [1] (setting [10]). Moreover, the Potency entry in the assay with astro was “inactive”.

With `O=P(O)(O)C(Cl)(Cl)P(=O)(O)O`, the activity, negative = cell killing in assay [1] (setting [4]) is 1.35%; in assay [1] (setting [5]), -11.3%; in assay [1] (setting [7]), -5.59%. In addition, the Potency entry in the assay with astro was “inactive”.

Take `Oc1cc(Cl)c(Cl)cc1Cl`: the activity, negative = cell killing in assay [1] (setting [4]) was -12.6%; in assay [1] (setting [5]), -21.4%; in assay [1] (setting [6]), -39.7%; in assay [1] (setting [7]) it was -1.02%. In addition, in the assay on astro, the Potency result is “inactive”. Further, the max response in assay [2] was 6.93% and 2.63%. Besides, in assay [3], the outcome was inactive.

With `COc1ccc(OC)c([C@@H](O)[C@H](C)N)c1`, the activity, negative = cell killing in assay [1] (setting [4]) is -15.8%; in assay [1] (setting [5]), -1.31%; in assay [1] (setting [7]) it was -18.1%. In addition, the Potency entry in the assay with astro is “inactive”.

As for `CCOP(=O)(OCC)O/C(=C/Cl)c1ccc(Cl)cc1Cl`, the figures for the activity, negative = cell killing in assay [1] (setting [4]) and in assay [1] (setting [5]) were -17.8% and -23.4%, respectively. The Potency in assay [1] (tumour line A) is 12.6 µM (active). The Potency result in the assay with astro is “inactive”.
